# Reference: PubChem BioAssay AID504381 (The Scripps Research Institute Molecular Screening Center, 2011)
# Values without a mark were called inactive. The rule behind the calls is not given here.
# Test system: Sigma receptor 2
# Assay: radioligand displacement at receptors and transporters – biochemical, PDSP panel, Set 2, late-stage follow-up (AID 504381)
# Settings: PDSP radioligand binding panel, at 10 µM, stronger effect = higher value
compound,measurement,value
CC(=O)c1ccc2c(c1)Nc1ccccc1S2,inhibition,-12.2%
